The record followed here is ChEMBL document CHEMBL4513146, “CO-ADD screening of Karazin Kharkiv National University (Ukraine) compounds”.

Screen size: about 21,000 compounds; fewer than 10 showed an effect of 50% or more. These entries were drawn from the full list. Entries with a potency or affinity are not part of this list.

This experiment deals with Acinetobacter baumannii. The settings on record: Concentration 32 ug.mL-1;; ASSAY_TEST Inhibition of Bacterial Growth; detection method Absorption (OD600); MEDIA CAMHB; plate type 384well; NBS; CORNING #3640; time 18 hr.
Usually Inhibition stands for the change of the read-out against control, counted positive when it falls. As for `Cc1ccc(NC(=O)Cn2nc3c4c5c(sc4ncn3c2=O)CCCC5)c(Cl)c1`, the Inhibition was -9.66%. In the case of `COc1cccc(-n2ccn3c(SCC(=O)c4ccc(C)cc4)nnc3c2=O)c1`, the Inhibition is listed as -4.26%. As to `COc1ccc(-c2cc3c4nn(CC(=O)Nc5cc(OC)cc(OC)c5)c(=O)n4ccn3n2)cc1`, the Inhibition is reported as -11.34%.

Regarding `CCc1nnc2c(S(=O)(=O)N(Cc3cccc(C)c3)c3cccc(Cl)c3)cccn12`, the Inhibition is 8.48%.

On to `CCOc1ccc(C(=O)Cn2nc3n(CCC(C)C)c(=O)c4sccc4n3c2=O)cc1`, for which the Inhibition amounted to 1.79%. Take `O=C(CSc1nnc2c(=O)n(-c3ccc(Br)cc3)ccn12)Nc1cc(F)ccc1F`: the Inhibition is reported as 0.45%. `CCOc1ccc(-n2ccn3c(SCC(=O)c4ccc(C)cc4)nnc3c2=O)cc1`: the Inhibition is recorded as 4.11%.

`CCOc1ccc(NC(=O)Cn2nc3c(Oc4ccc(C)cc4)nccn3c2=O)cc1`: the Inhibition is given as 0.89%. For `CCc1nnc2ccc(S(=O)(=O)N(Cc3ccc(OC)cc3)c3cccc(F)c3)cn12`, the Inhibition was -12.55%.

Regarding `COc1ccc(NC(=O)Cn2nc3c4c5c(sc4ncn3c2=O)CCCC5)cc1`, the Inhibition was -5.35%. Consider `COc1ccccc1NC(=O)Cn1nc2c3c4c(sc3ncn2c1=O)CCCC4`, for which the Inhibition is -5.75%. In the case of `O=C(CSc1nnc2c(=O)n(-c3cccc(F)c3)ccn12)Nc1ccc(Br)cc1`, the Inhibition is 3.4%. In the case of `COc1cccc(Oc2nccn3c(=O)n(CC(=O)Nc4ccc5c(c4)OCO5)nc23)c1`, the Inhibition is reported as 0%.

For `Cc1ccc(-c2ccc3nn(CC(=O)Nc4ccc(C#N)cc4)c(=O)n3n2)cc1C`, the Inhibition is given as 6.14%. As for `CCCc1nnc2c(=O)n(CC(=O)Nc3ccc(C(C)=O)cc3)c3ccccc3n12`, the Inhibition amounted to 9.58%. The figure for `Cc1ccc(-c2cc3c4nnc(SCC(=O)Nc5ccc(C#N)cc5)n4ccn3n2)cc1` is -8.65%; for `CCOc1ccc(NC(=O)Cn2nc3c(Oc4cccc(OC)c4)nccn3c2=O)cc1` it is 5.77%; for `Cc1ccc(F)cc1NC(=O)CSc1nc2ccccc2n2c(C)nnc12` it is 5.49%. In the case of `Cc1ccc(Oc2nccn3c(=O)n(CC(=O)Nc4ccc(C)cc4Br)nc23)cc1` it was 2.31%; in that of `CCCCn1c(=O)c2sccc2n2c(=O)n(CC(=O)c3ccc(C)cc3C)nc12`, -4.56%. In the case of `O=C(Cn1nc2nc(Nc3ccc(F)cc3)ccn2c1=O)Nc1cc(F)ccc1F`, the Inhibition was determined as 12.46%.
